Source: PubChem BioAssay (NCI)
Several values for one entry are separate records, joined by “and”; a condition that tells them apart may be missing. Identical values can stand only once. This is part of a sample that, as a whole, favours compounds with a hit. Of some 83,000 tested, about 20% had one in any assay.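 Percent growth is the endpoint: 0 to 100 indicates growth inhibition (40 means 60% inhibition), 0 means no net growth, and negative values indicate cell death.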 Unmarked numbers belong to inactive results. Activity calls are given as the source filed them. How the source made its calls: active means growth percent below 10; inactive means the rest.

tested on: HL-60(TB) leukemia; assay: NCI-60 one-dose screen, 48 h (100 = growth as untreated, 0 = no growth, -100 = all killed); conditions: 10 µM unless noted

SMILES | growth
COc1cc(-c2nccc3cc4c(cc23)OCO4)cc(OC)c1OC | 5.43% (active) and 9.65% (active)
COc1c(NC=O)c2c(c([N+](=O)[O-])c1OC)C(=O)OC2 | 98% and 90.7%
C=C1c2c(C)nn(-c3ccc(OC)cc3)c2N(C)C23C[C@@H]1C1(C)c4c(C)nn(-c5ccc(OC)cc5)c4N(C)C(C)(C[C@H]12)C3 (stereo not given in full) | -2.21% (active)
CCCCCCCCCCCCCCNC(=O)Nc1ccc(Cl)c(Cl)c1 | 79.1%
CCc1ccc(Nc2cc(C)nc3nc(C)nn23)cc1 | -54.6% (active)
O=C1C(Cl)=C(NCc2ccco2)C(=O)c2ccccc21 | 85%
O=C(/C=C/c1ccc(Cl)cc1)c1ccc(O)c(CN2CCN(c3cc4c(cc3F)c(=O)c(C(=O)O)cn4C3CC3)CC2)c1 | 51.5%
O=C(/C=C/c1cccc(Cl)c1)c1ccccc1 | 95.3% and 82.5%
Cc1nn(Cc2ccccc2)cc1C(=O)Nc1sc2c(c1C(N)=O)CCC(=O)C2 | -4.39% (active)
CC(=O)/C(=C\c1c(-c2ccccc2)[nH]c2ccccc12)S(C)(=O)=O | -55.2% (active)
Cc1cnc(C(=O)NNc2nc3sc4c(c3c(=O)n2C)C(C)CCC4)cn1 (stereo not given) | -32.3% (active)
C/C(Cc1ccc(Cl)cc1)=C(/c1ccc(Cl)cc1)c1ccc(OCCN(C)C)cc1 | -10.1% (active)
CC1=C(C(=O)OCC2CCN(C(=O)OC(C)(C)C)CC2)[C@@H](c2cccc(C#N)c2)C2=C(CC(C)(C)CC2=O)N1 | 16.8%
O=Cc1c(O)c2ccccc2[nH]c1=O | 126%
COc1ccc(/C(C)=N/NC(=O)c2ccc(S(C)(=O)=O)cc2)cc1OC | 50.9%
CCCNC(=O)Nc1ccc2cc3ccc(NC(=O)NCCC)cc3nc2c1 | 74.9%
CN1C(=O)NC(c2ccc(Cl)cc2)(c2ccc(Cl)cc2)C1=O | 78.2%
CN1C(=O)N(C)C2C1NN=c1s/c(=C\c3c[nH]c4ccccc34)c(=O)n12 (stereo not given) | -34.1% (active)
CCN(CC)CCCCCCNc1cc(OC)cc2cccnc12 | -57.3% (active)
COC(=O)/C=C/C(=O)NC(N)=O | 97.4%

SMILES | growth
Nc1c(C(=O)O)[nH]c(=O)[nH]c1=O | 81.3%
CCC1=C[C@@H]2C[C@]3(C(=O)OC)c4[nH]c5ccccc5c4CC[N@+](CC(=O)Nc4cc5c(cc4OC)N(C)[C@H]4[C@@](O)(C(=O)OC)[C@H](OC(C)=O)[C@]6(CC)C=CCN7CC[C@]54[C@@H]76)(C2)[C@H]13 | 116%
CCOC(=O)c1sc(-c2ccc(OS(=O)(=O)c3ccc(Br)s3)c(C=O)c2)nc1C | 20%
CCOC(=O)c1c(/C=C/C(=O)O)nc2ccccc2c1/C=C/c1ccccc1 | 8.28% (active)
O=C(NC(=S)Nc1ccc(-c2nc3ccccc3[nH]2)cc1)c1ccc2ccccc2c1 | 40.7%
CCCCCCOc1ccc(/C=N/Nc2cc(C)nc3ccc(Br)cc23)cc1 | -13.7% (active)
Cc1ccc(N)cc1S(=O)(=O)O | 92.7% and 111%
O=C(Cn1c2c(c3ccccc31)CCCC2)Nc1ccc(-c2nc3ccccc3s2)cc1 | 99.1%
Nc1ncnc2c1ncn2C1CC(O)C(CO)O1 (stereo not given) | 79.7% and 95.3%
N=C(N)c1ccc(-c2ccc(-c3ccco3)o2)cc1 | 16.6%
COc1ccc(-c2coc3c(CO)c(O)ccc3c2=O)cc1 | -24.9% (active)
C=CCn1c(C)nc2cc(Nc3nc(Nc4ccc5nc(C)n(CC=C)c5c4)nc4ccccc34)ccc21 | 84%
CC[C@@H](C)/C=C(C)/C=C/C(O)=C1\C(=O)N[C@@H](Cc2ccc(OC(=O)[C@@](OC)(c3ccccc3)C(F)(F)F)cc2)C1=O | 8.34% (active)
CC[C@]1(O)C[C@@H]2CN(Cc3c([nH]c4ccccc34)[C@@](C(=O)OC)(c3cc4c(cc3OC)N(C)[C@H]3[C@@](O)(C(=O)OC)[C@H](OC(C)=O)[C@]5(CC)[C@@H]6C[C@@H]6CN6CC[C@]43[C@@H]65)C2)C1 | -36.5% (active)
Cc1ccc(-c2nc(/C=C3/C(=O)Nc4ccccc43)c3ccccn23)cc1 | 113%
O=C(/C=C/c1ccc(Cl)cc1)c1ccc(Br)cc1 | 81.4%
Cn1c(-c2c(N)n(CCCN3CCOCC3)c3nc(C#N)c(C#N)nc23)nc2ccccc21 | -82.3% (active)
O=C(Nc1nc2c(s1)CCc1c-2c(Br)n(Cc2ccccc2)c1Br)c1ccccc1 | 84.3%
COc1cc(C2NC(c3ccc(Cl)cc3)C(C)C(=NC(=O)c3cnccn3)C2C)cc(OC)c1OC (stereo not given) | 98.4%
CC(=O)/C(=C\c1c(-c2ccccc2)[nH]c2ccccc12)S(=O)(=O)c1ccccc1 | -68.4% (active)
